Screening data as filed in PubChem BioAssay.
V-ATPase pH = yeast V-ATPase proton transport regulation by pHLuorin. S. cerevisiae, pHLuorin cytosolic pH fluorescence. response, % at 10 µM. 350,000 tested, 0.37% active; in the data active means response mostly above about 7.3%, no sharp cut-off; inactive means mostly below about 5.4%; further: actives read high
proKLK7 act = activates the human kallikrein-7 zymogen. activation, % at 7 µM. purified proKLK7, EDANS-DABCYL substrate fluorescence; 100% is mature enzyme control, 0% vehicle. AID 652039. 370,000 tested, 0.9% active. P49862;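 active means activation above the mean of all tested compounds plus 3 SD, computed per campaign excluding outliers beyond control limits, cut at about 13% in these data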
Target sequence (P49862 whole entry, looked up): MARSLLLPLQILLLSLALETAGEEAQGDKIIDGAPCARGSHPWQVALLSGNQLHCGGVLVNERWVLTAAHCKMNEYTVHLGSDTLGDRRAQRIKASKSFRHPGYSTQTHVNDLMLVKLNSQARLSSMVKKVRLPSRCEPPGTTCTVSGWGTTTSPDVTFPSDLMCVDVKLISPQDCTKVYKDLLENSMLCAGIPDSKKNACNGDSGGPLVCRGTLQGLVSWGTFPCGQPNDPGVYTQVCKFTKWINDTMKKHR
ADAM17 inh = inhibits human ADAM17; P78536; inhibition, % at 6.95 µM; 370,000 tested, 0.83% active; recombinant ADAM17, EDANS/DABCYL FRET peptide cleavage;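 active means inhibition above the mean of compounds lying between control limits plus 3 SD, set per campaign, cut at about 8.5% in these data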
ADAM10 inh = inhibits human ADAM10. AID 720582. O14672. 370,000 tested, 0.62% active. recombinant ADAM10, EDANS/DABCYL FRET peptide cleavage, 3 h. inhibition, % at 7 µM;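 active means inhibition above a per-campaign cutoff equal to the mean of compounds falling between control-based bounds plus 3 SD, cut at about 20% in these data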
ADAM10 ctr = inhibits human ADAM10 in ADAM17 exosite counter-screen; shares compounds with ADAM17 inh; recombinant ADAM10, EDANS/DABCYL FRET peptide cleavage, 3 h; inhibition, % at 6.95 µM; 2,900 tested, 47% active; AID 743256;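 active means mean inhibition over the triplicate runs exceeds the activity threshold set in the earlier primary screen, cut at about 20% in these data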
ADAM17 confirm = confirmation of inhibitors of human ADAM17; shares compounds with ADAM17 inh; recombinant ADAM17, EDANS/DABCYL QFRET peptide cleavage; inhibition, % at 6.95 µM; 2,900 tested, 65% active; AID 743257;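 active means mean inhibition across replicates above the hit cutoff set in the primary screen, cut at about 8.5% in these data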
Of the large screens only hits and unclear results are named; the others gave an inactive call (follow-up assays come after a bar, where shown). Shown are actives, neighbours in structure and some others; about 2.3% of the full set was active somewhere.

COc1ccc(Cl)cc1NC(=O)C/C(C)=N/NC(=O)CCc1ccccc1	none
CCOC(=O)c1c(C)[nH]c(C)c1C(=O)COC(=O)/C=C/c1cccc(C(F)(F)F)c1	ADAM17 inh 12 | ADAM10 ctr 27 | ADAM17 confirm 15
O=C(Nc1ccccc1)C1=C[C@@H](C2CCCCC2)C[C@@H](OCc2ccc(CO)cc2)O1	ADAM17 inh 8.7 | ADAM10 ctr inactive | ADAM17 confirm 12.6
COc1ccc(S(=O)(=O)Nc2ccc3c(c2)C(=O)N([C@H](C)CO)C[C@H](C)[C@@H](CN(C)C(=O)Nc2ccc(C(F)(F)F)cc2)OCCCC[C@H](C)O3)cc1	ADAM17 inh 10 | ADAM10 ctr 39 | ADAM17 confirm 21
O=[N+]([O-])c1ccc(CN2CCOCCOCCN(Cc3ccc([N+](=O)[O-])cc3Cl)CCOCC2)c(Cl)c1	none (no result: V-ATPase pH, proKLK7 act)
C[C@H](CO)N1C[C@H](C)[C@@H](CN(C)Cc2ccc(Oc3ccccc3)cc2)Oc2c(NC(=O)c3ccncc3)cccc2C1=O	ADAM17 inh 12 | ADAM10 ctr inactive | ADAM17 confirm inactive
O=C(C1=C[C@@H](c2ccc(Br)cc2)C[C@@H](OCCCCO)O1)N1CCN(Cc2ccccc2)CC1	ADAM17 inh 8.8 | ADAM10 ctr inactive | ADAM17 confirm inactive
CCOC(=O)C1=C(C(=O)OCC)C2N(Cc3ccccc3)c3ccccc3[C@@]23C[C@@H](C(=O)OC)N(S(=O)(=O)c2ccc(C(F)(F)F)cc2)C3=N1 (stereo not given in full)	none (no result: V-ATPase pH)
CC(C)C(c1nnnn1Cc1ccco1)N1CCN(c2cccc(Cl)c2)CC1 (stereo not given)	ADAM17 inh 13.8 | ADAM10 ctr inactive | ADAM17 confirm inactive
c1ccc(-c2cc(-c3ccccc3)n3ncnc3n2)cc1	none
O=C1[C@@H]2[C@H](C(=O)N1C[C@@H](COCc1ccccc1)Oc1cccc3c1S(=O)(=O)N(CCc1ccc(F)cc1)C[C@H](COCc1ccccc1)O3)[C@@H]1C=C[C@H]2C1	none (no result: V-ATPase pH)
Cc1cc(OC(C)C(=O)NCC2CCC(C(=O)O)CC2)c2c(C)c(Cc3ccccc3)c(=O)oc2c1 (stereo not given)	none
CCCc1nc2c(C)cc(Br)cn2c1Cc1cccc(Cl)c1	none (no result: V-ATPase pH)
Cc1ccc(S(=O)(=O)NC(CCCNC(=O)OCc2ccccc2)C(=O)O)cc1 (stereo not given)	none (no result: V-ATPase pH)
CCSc1nc(-c2ccco2)ccc1C#N	ADAM17 inh 14 | ADAM10 ctr inactive | ADAM17 confirm inactive
Cc1ccc(C(=O)c2cn[nH]c2-c2ccccc2O)cc1	ADAM17 inh 8.8 | ADAM10 ctr inactive | ADAM17 confirm inactive
NCCCC(C(=O)O)N(C(=O)OCc1ccccc1)C(=O)OCc1ccccc1 (stereo not given)	none (no result: V-ATPase pH)
O=C(N[C@@H](Cc1ccccc1)C(=O)OCc1ccccc1)c1nc[nH]c1C(=O)N1CCN(c2ccccc2)CC1	ADAM17 inh 11 | ADAM10 ctr 27 | ADAM17 confirm 15
OC(c1ccccc1)(c1ccccc1)C1CCN(CCCOc2cccc(C(F)(F)F)c2)CC1	ADAM17 inh 9.9 (no result: V-ATPase pH) | ADAM10 ctr 27 | ADAM17 confirm 19
C=CC[C@H](CC(=O)N[C@H](CO)Cc1ccccc1)C(=O)N[C@H](COC(=O)[C@@H](CC=C)CC(=O)OC(C)(C)C)Cc1c[nH]c2ccccc12	ADAM17 inh 14 | ADAM10 ctr 27 | ADAM17 confirm 15
Cc1ccc(-n2c(SCC(=O)Nc3ccc(S(=O)(=O)Nc4nccs4)cc3)nnc2-c2cccs2)cc1	none (no result: V-ATPase pH)
COC1=C[C@H](C(=O)NCc2ccccn2)[C@H](C)[C@@H](c2ccccc2)CC1=O	none (no result: V-ATPase pH)
COc1cccc(CN(C)C(=O)c2ccc(OCC(=O)Nc3cccc(C(F)(F)F)c3)c(OC)c2)c1	ADAM17 inh 8.8 | ADAM10 ctr 26 | ADAM17 confirm 15
C#CCN(C[C@@H]1[C@@H](OC(=O)Nc2cccs2)[C@@H](OC(=O)Nc2cccs2)Cn2c(=O)n(CCCCCC)c(=O)n21)S(=O)(=O)c1ccc(C)cc1	ADAM17 inh 11 | ADAM10 ctr inactive | ADAM17 confirm 10
CC1CC(=O)N(CCc2ccccc2)C(=O)C1	none
O=c1nc2n(Cc3ccccc3)c3ccccc3cc-2c(=O)[nH]1	none (no result: V-ATPase pH)
CCC(=O)N(CCC(c1ccccc1)c1ccco1)Cc1cccs1 (stereo not given)	ADAM17 inh 9.8 | ADAM10 ctr inactive | ADAM17 confirm inactive
CN(CC(=O)Nc1ccc(S(=O)(=O)N2CCCC2)cc1)Cc1cccc(Cl)c1Cl	ADAM17 inh 10 | ADAM10 ctr inactive | ADAM17 confirm inactive
N#Cc1ccc(CSC2=NCCN2)cc1	none
O=C(/C=C/c1ccc(-c2ccccc2)cc1)NC1=NCCS1	none (no result: V-ATPase pH, proKLK7 act)
COc1cccc(CNC(=O)C2CCCN(S(=O)(=O)c3c(C)noc3/C=C/N(C)C)C2)c1 (stereo not given)	ADAM17 inh 8.9 | ADAM10 ctr inactive | ADAM17 confirm inactive
COC(=O)C1=C(C)N(C)C(C)=C(C(=O)OC)C1c1ccc(C(=O)OC)cc1	none
Cc1ccc(-c2nn3c(C)nnc3s2)cc1NC(=O)c1cccs1	ADAM17 inh 11.5 | ADAM10 ctr inactive | ADAM17 confirm inactive
COc1ccc(-c2cc(C(=O)O)sc2C)cc1	none
O=C(Oc1cccccc1=O)c1ccccc1	none
CC1(c2nnc(Cc3ccccc3)o2)CC(c2ccc(Cl)cc2)=NO1 (stereo not given)	none
COc1cc(NC(=O)C/C(C)=N/NC(=O)Cc2ccccc2)c(OC)cc1Cl	ADAM17 inh 11 | ADAM10 ctr inactive | ADAM17 confirm 11
COc1ccc(S(=O)(=O)Nc2cccc3c2O[C@H](CN(C)C(=O)Nc2ccc(C(F)(F)F)cc2)[C@@H](C)CN([C@H](C)CO)C3=O)cc1	ADAM17 inh 16, ADAM10 inh 21 | ADAM10 ctr 21 | ADAM17 confirm 14
O=C1NC[C@H](Cc2ccccc2)N(C[C@H]2CCCN2C[C@H](Cc2ccccc2)N2C[C@H](Cc3ccccc3)N(CC3CCCCC3)C(=O)C2=O)C1=O	ADAM17 inh 9.0 | ADAM10 ctr 20.5 | ADAM17 confirm 9.3
Cc1cc(C)cc(NC(=O)c2ccc(Cn3nc(C)c(Cl)c3C)o2)c1	ADAM17 inh 9.8 | ADAM10 ctr 21 | ADAM17 confirm 9.5
O=C(c1[nH]c(C(F)(F)F)nc1-c1ccccc1)N1CCC(Cc2ccccc2)CC1	ADAM17 inh 12 (no result: V-ATPase pH) | ADAM10 ctr inactive | ADAM17 confirm inactive
CC(C)C[C@@H]1COc2cc(Br)ccc2S(=O)(=O)N1Cc1cn(Cc2ccc(Cl)cc2)nn1	none (no result: V-ATPase pH)
O=c1c2ccccc2sn1-c1ccc(F)cc1	none
C/C=C/c1ccccc1OCCCN1CCC(C(O)(c2ccccc2)c2ccccc2)CC1	ADAM17 inh 13 (no result: V-ATPase pH) | ADAM10 ctr inactive | ADAM17 confirm 9.2
COc1ccc(-c2cc(-c3n[nH]c(=S)n3-c3cc(OC)ccc3OC)[nH]n2)cc1	ADAM17 inh 9.5 | ADAM10 ctr 23 | ADAM17 confirm 13
CC(C)(C)c1ccc(S(=O)(=O)Nc2ccc(C(=O)N3CCCC3)cc2)cc1	none
c1ccc(CCC2CCCCN2Cc2cn[nH]c2-c2cc3ccccc3o2)nc1 (stereo not given)	none
